In PubChem BioAssay (EPA / NIEHS):
Activity calls are given as the source filed them. Rule for the calls: active = hit-call score of the fitted dose curve at least 0.9, where 1 is the maximum; inactive = score below 0.9.

Columns and labels:
[1] = read-out: Matrix Metallopeptidase 9 (MMP9), MMP9 (gene 4318); assay: BSK_KF3CT_MMP9: BioMAP Diversity Plus: KF3CT Assay for Matrix Metallopeptidase 9 (MMP9) Biomarker Activity (AID 2283074); conditions: primary human keratinocytes with fibroblasts; actives raise or lower the signal;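 for AC50: MMP9 protein level quantified by ELISA in the co-culture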
In short: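 MMP-9 quantified by ELISA after 24 h chemical treatment of primary human skin keratinocyte/fibroblast co-cultures; gain or loss fitted against DMSO, with parallel SRB staining (0.1% SRB, 560 nm) for overt cytotoxicity.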

[2] = read-out: urokinase plasminogen activator (uPA), PLAU (gene 5328); assay: BSK_KF3CT_uPA: BioMAP Diversity Plus: KF3CT Assay for urokinase plasminogen activator (uPA) Biomarker Activity (AID 2283075); conditions: primary human keratinocytes with fibroblasts; actives raise or lower the signal
In short: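 ELISA read-out of uPA 24 h after dosing human skin keratinocytes co-cultured with foreskin fibroblasts. Signal change fitted both ways relative to DMSO; sulforhodamine B on parallel cultures marks overt cytotoxicity.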

[3] = read-out: CD40, CD40 (gene 958); assay: BSK_LPS_CD40: BioMAP Diversity Plus: LPS Assay for CD40 Biomarker Activity (AID 2283076); conditions: primary human HUVEC with PBMC; actives raise or lower the signal
In short: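 Using a multiplexed primary human co-culture (umbilical vein endothelium plus PBMC), CD40 was read by ELISA 24 h after dosing, with cytotoxicity tracked by sulforhodamine B staining of parallel cultures and activity fitted bidirectionally versus DMSO.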

[4] = read-out: E-selectin (Homo sapiens) (UniProt P16581); assay: BSK_LPS_Eselectin: BioMAP Diversity Plus: LPS Assay for Eselectin Biomarker Activity (AID 2283077); conditions: primary human HUVEC with PBMC; actives raise or lower the signal
In short: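 Dose chemical onto LPS-driven HUVEC/PBMC co-culture; after 24 h, run ELISA for E-selectin; fit up- and down-going responses relative to DMSO control.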

[5] = read-out: Interleukin-8 (IL8), CXCL8 (gene 3576); assay: BSK_LPS_IL8: BioMAP Diversity Plus: LPS Assay for Interleukin-8 (IL8) Biomarker Activity (AID 2283078); conditions: primary human HUVEC with PBMC; actives raise or lower the signal
In short: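 In this LPS system, chemical-treated human umbilical vein endothelium/PBMC co-cultures were harvested at 24 h for IL-8 ELISA.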

[6] = BSK_LPS_SRB: Viability Assessment in the BioMAP Diversity Plus: LPS Assay (AID 2283079); conditions: primary human HUVEC with PBMC;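 note: total protein by sulforhodamine B absorbance as a cytotoxicity measure; measured one day after compound addition; fitted in both directions against DMSO so loss or gain of signal counts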
In short: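 Cytotoxicity endpoint in human endothelial–PBMC co-culture: 24 h exposure, then SRB (0.1%) staining, 560 nm read.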

[7] = read-out: Interleukin-1 alpha (IL1a), IL1A (gene 3552); assay: BSK_LPS_IL1a: BioMAP Diversity Plus: LPS Assay for Interleukin-1 alpha (IL1a) Biomarker Activity (AID 2283080); conditions: primary human HUVEC with PBMC; actives raise or lower the signal
In short: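 Primary human HUVEC and PBMC co-culture stimulated with LPS is dosed and harvested at 24 h. Both increases and decreases in ELISA-measured IL-1a are scored relative to DMSO.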

[8] = read-out: Monocyte Chemoattractant Protein-1 (MCP1), CCL2 (gene 6347); assay: BSK_LPS_MCP1: BioMAP Diversity Plus: LPS Assay for Monocyte Chemoattractant Protein-1 (MCP1) Biomarker Activity (AID 2283081); conditions: primary human HUVEC with PBMC; actives raise or lower the signal;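 for AC50: secreted MCP-1 protein quantified by ELISA in culture supernatant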
In short: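 Values derive from bidirectional fitting against DMSO of ELISA-measured MCP-1 in a human primary endothelial and mononuclear cell co-culture, 24 h after chemical addition under LPS activation.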

[9] = BSK_LPS_PGE2: BioMAP Diversity Plus: LPS Assay for Prostaglandin E2 (PGE2) Biomarker Activity (AID 2283082); conditions: primary human HUVEC with PBMC; actives raise or lower the signal;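 for AC50: secreted prostaglandin E2 measured by ELISA in LPS-stimulated co-culture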
In short: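 Primary human endothelial cells and blood mononuclear cells, co-cultured with LPS, receive test chemical; PGE2 ELISA follows at 24 h, with SRB-stained parallel cultures flagging cytotoxicity.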

[10] = read-out: Macrophage colony-stimulating factor (MCSF), CSF1 (gene 1435); assay: BSK_LPS_MCSF: BioMAP Diversity Plus: LPS Assay for Macrophage colony-stimulating factor (MCSF) Biomarker Activity (AID 2283083); conditions: primary human HUVEC with PBMC; actives raise or lower the signal
In short: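 Bidirectional fit versus DMSO of ELISA-measured M-CSF in co-cultured human umbilical vein endothelial cells and PBMC, sampled 24 h after dosing.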

[11] = read-out: Tissue Factor, F3 (gene 2152); assay: BSK_LPS_TissueFactor: BioMAP Diversity Plus: LPS Assay for Tissue Factor Biomarker Activity (AID 2283084); conditions: primary human HUVEC with PBMC; actives raise or lower the signal
In short: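 Read-out: CD142 ELISA, 24 h. System: LPS-driven human endothelial/PBMC co-culture. Analysis: up- or down-signal fitted against DMSO.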

[12] = read-out: Tumor necrosis factor (Homo sapiens) (UniProt P01375); assay: BSK_LPS_TNFa: BioMAP Diversity Plus: LPS Assay for Tumour Necrosis Factor alpha (TNFa) Biomarker Activity (AID 2283085); conditions: primary human HUVEC with PBMC; actives raise or lower the signal;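 for AC50: TNFa protein level quantified by ELISA in the co-culture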
In short: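 ELISA-based TNFa endpoint in a human endothelial–PBMC co-culture sampled 24 h post-exposure. Curves were fitted in both directions using DMSO as baseline of activity.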

[13] = read-out: Vascular cell adhesion molecule 1 (VCAM1), VCAM1 (gene 7412); assay: BSK_LPS_VCAM1: BioMAP Diversity Plus: LPS Assay for Vascular cell adhesion molecule 1 (VCAM1) Biomarker Activity (AID 2283086); conditions: primary human HUVEC with PBMC; actives raise or lower the signal
In short: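 Measured by ELISA: VCAM-1 in LPS-activated HUVEC/PBMC co-cultures 24 h after treatment. Values reflect bidirectional fitting with DMSO as baseline.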

[14] = read-out: CD38, CD38 (gene 952); assay: BSK_SAg_CD38: BioMAP Diversity Plus: SAg Assay for CD38 Biomarker Activity (AID 2283087); conditions: primary human HUVEC with PBMC; actives raise or lower the signal
In short: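 Measures CD38 on a human endothelial/PBMC co-culture driven by SEB and TSST-1, 24 h after compound exposure, using ELISA with fluorescence detection; DMSO defines baseline for bidirectional curve fitting.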

[15] = read-out: CD40, CD40 (gene 958); assay: BSK_SAg_CD40: BioMAP Diversity Plus: SAg Assay for CD40 Biomarker Activity (AID 2283088); conditions: primary human HUVEC with PBMC; actives raise or lower the signal
In short: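 Endpoint derived by fitting increases or decreases versus DMSO controls. CD40 is detected by fluorescence ELISA in a human vascular co-culture of endothelium and PBMC at 24 h.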

[16] = read-out: CD69, CD69 (gene 969); assay: BSK_SAg_CD69: BioMAP Diversity Plus: SAg Assay for CD69 Biomarker Activity (AID 2283089); conditions: primary human HUVEC with PBMC; actives raise or lower the signal;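 for AC50: cell surface CD69 protein quantified by ELISA with fluorescence detection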
In short: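 ELISA, fluorescence read-out: CD69 on human umbilical vein endothelial cell + PBMC co-culture, 24 h post-dosing. Gain or loss of signal fitted bidirectionally against DMSO baseline.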

[17] = read-out: Monocyte Chemoattractant Protein-1 (MCP1), CCL2 (gene 6347); assay: BSK_SAg_MCP1: BioMAP Diversity Plus: SAg Assay for Monocyte Chemoattractant Protein-1 (MCP1) Biomarker Activity (AID 2283090); conditions: primary human HUVEC with PBMC; actives raise or lower the signal
In short: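 Values derive from bidirectional fitting of ELISA-measured MCP1 against DMSO controls. Readings were taken 24 h after dosing human vascular endothelial cells co-cultured with peripheral blood mononuclear cells under superantigen stimulation.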

[18] = read-out: Monokine induced gamma interferon (MIG), CXCL9 (gene 4283); assay: BSK_SAg_MIG: BioMAP Diversity Plus: SAg Assay for Monokine induced gamma interferon (MIG) Biomarker Activity (AID 2283092); conditions: primary human HUVEC with PBMC; actives raise or lower the signal
In short: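 ELISA readout of MIG/CXCL9; primary human umbilical vein endothelial cells co-cultured with peripheral blood mononuclear cells; 24 h post-dose; gain/loss fit vs DMSO baseline.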

[19] = BSK_SAg_PBMCCytotoxicity: PBMC Cytotoxicity Assessment in the BioMAP Diversity Plus: SAg Assay (AID 2283093); conditions: primary human HUVEC with PBMC;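 note: PBMC viability measured as Alamar Blue reduction fluorescence at 546/580 nm; fitted both ways against DMSO so a hit may be loss or gain of signal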;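 for AC50: PBMC superantigen activated with SEB plus TSST-1 one hour after compound addition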
In short: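 Alamar Blue reduction (6 h, ex/em 546/580 nm) read after 90 h culture of PBMC pre-dosed 1 h then stimulated with SEB plus TSST-1, 20 ng/mL each. Gain or loss of signal fitted relative to DMSO.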

[20] = read-out: E-selectin (Homo sapiens) (UniProt P16581); assay: BSK_SAg_Eselectin: BioMAP Diversity Plus: SAg Assay for Eselectin Biomarker Activity (AID 2283091); conditions: primary human HUVEC with PBMC; actives raise or lower the signal
In short: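 Endpoint values derive from bidirectional fitting relative to DMSO, using ELISA-measured E-selectin in a human vascular co-culture (umbilical vein endothelium plus PBMC) sampled 24 h after dosing.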

Measured: AC50

Sequence of E-selectin (Homo sapiens) (P16581 whole entry, looked up): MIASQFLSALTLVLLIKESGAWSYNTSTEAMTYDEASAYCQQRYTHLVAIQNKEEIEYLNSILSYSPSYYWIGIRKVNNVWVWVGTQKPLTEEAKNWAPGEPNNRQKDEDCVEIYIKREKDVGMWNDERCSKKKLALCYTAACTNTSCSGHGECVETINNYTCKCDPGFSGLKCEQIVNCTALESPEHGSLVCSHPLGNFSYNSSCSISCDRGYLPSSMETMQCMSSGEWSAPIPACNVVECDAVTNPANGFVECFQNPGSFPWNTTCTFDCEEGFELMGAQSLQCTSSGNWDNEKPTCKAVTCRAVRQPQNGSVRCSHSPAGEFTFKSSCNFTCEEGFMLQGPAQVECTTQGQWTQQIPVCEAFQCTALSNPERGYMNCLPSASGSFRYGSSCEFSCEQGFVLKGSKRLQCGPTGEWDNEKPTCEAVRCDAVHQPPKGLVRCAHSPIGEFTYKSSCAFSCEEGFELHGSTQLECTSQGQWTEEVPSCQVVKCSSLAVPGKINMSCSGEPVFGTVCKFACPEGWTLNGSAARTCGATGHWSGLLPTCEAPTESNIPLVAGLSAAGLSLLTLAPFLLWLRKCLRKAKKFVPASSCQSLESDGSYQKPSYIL
Sequence of Tumor necrosis factor (Homo sapiens) (P01375 whole entry, looked up): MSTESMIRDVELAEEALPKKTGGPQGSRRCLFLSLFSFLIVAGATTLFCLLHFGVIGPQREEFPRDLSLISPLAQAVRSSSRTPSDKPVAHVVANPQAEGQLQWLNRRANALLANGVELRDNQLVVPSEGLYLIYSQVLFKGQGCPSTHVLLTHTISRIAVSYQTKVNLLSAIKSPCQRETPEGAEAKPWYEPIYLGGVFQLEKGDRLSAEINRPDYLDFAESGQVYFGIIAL

CC(C)(C)OOC(C)(C)CCC(C)(C)OOC(C)(C)C
not listed: [20]
inactive: all other assays above

Oc1ccc2ccc3cccc4ccc1c2c34
inactive: [2]
active: [1] 15.3 µM | [3] 20 µM | [4] 31.4 µM | [5] 30.5 µM | [6] 32 µM | [7] 29.2 µM | [8] 29.7 µM | [9] 4.03 µM | [10] 30.4 µM | [11] 34.4 µM | [12] 33 µM | [13] 35.3 µM | [14] 16.5 µM | [15] 23.3 µM | [16] 31.9 µM | [17] 29.5 µM | [18] 36.7 µM | [19] 8.38 µM

CCC(C)c1ccc(O)cc1 (stereo not given)
active: [9] 4.17 µM
inactive: all other assays above

OCCOCCO
inactive: all assays above

CN(C)C(=O)Nc1ccc(Cl)cc1
inactive: all assays above

CCCSC(=O)N(CCC)CCC
inactive: all assays above

O=Cc1ccco1
not listed: [20]
inactive: all other assays above

ClC1=C(Cl)[C@]2(Cl)[C@H]3[C@H]([C@@H]4C=C[C@H]3C4)[C@@]1(Cl)C2(Cl)Cl
inactive: [9]
active: [1] 11.6 µM | [2] 28.7 µM | [3] 32.1 µM | [4] 33.5 µM | [5] 33.8 µM | [6] 30.5 µM | [7] 28.9 µM | [8] 36.8 µM | [10] 31.6 µM | [11] 31.2 µM | [12] 31.5 µM | [13] 29.8 µM | [14] 16.8 µM | [15] 27.9 µM | [16] 27.5 µM | [17] 31.3 µM | [20] 32.7 µM | [18] 35 µM | [19] 15.4 µM

COc1cc(C=O)cc2c1[C@H](COC(N)=O)[C@]1(OC(C)=O)ON2C[C@H]2[C@@H]1N2C(C)=O
active: [1] 2.07 µM | [2] 11.4 µM | [3] 20 µM | [4] 10.6 µM | [5] 13.3 µM | [6] 6.69 µM | [7] 19.7 µM | [8] 5.86 µM | [10] 3.97 µM | [11] 14.3 µM | [13] 16.7 µM | [14] 15.9 µM | [15] 18.2 µM | [16] 13.2 µM | [17] 5.75 µM | [18] 28.7 µM | [19] 4.25 µM
inactive: [9] | [12]

Nc1ccc(Cl)cc1N
active: [1] 8.99 µM | [4] 4.45 µM | [9] 10 µM | [10] 2.96 µM | [13] 3.62 µM | [14] 6.44 µM | [16] 3.65 µM | [17] 3.7 µM | [20] 8.35 µM
inactive: all other assays above

OCCCBr
inactive: all assays above

CCCCOC(=O)c1ccccc1C(=O)OCc1ccccc1
active: [9] 8.72 µM | [13] 10.7 µM
not listed: [20]
inactive: all other assays above
